For test [1], the system named is Wnt5a (protein binding on small-molecule microarray). Briefly: small molecules binding Wnt5a protein – biophysical, small-molecule microarray, 635/667 nm fluorescence, primary screen (AID 1142).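 Further: fluorescence read at 667 nm with signal to noise per printed feature.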 The following applies: 635 nm fluorescence, higher = more signal.
A short description of test [2]: ATP-based viability of Huh7 replicon cells – cell-based, CellTiter-Glo luminescence, basal, 48 h, cytotoxicity control for HCV replication inhibitor project, primary screen (AID 1143).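 Further: Huh7 hepatoma cells carrying a hepatitis C replication reporter with no stimulus; test concentration not given here.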 The following applies: higher = more signal, called active from +8 up or from −8 down.
A short description of test [3]: basal CRE-LacZ reporter activity in PC12 – cell-based, unstimulated, primary screen (AID 1145). The following applies: no forskolin, luminescence, 4.5 h, higher = more signal, called active from +8 up or from −8 down.
Test [4] in a line: forskolin-driven CRE-LacZ activity in PC12 – cell-based, CRE-LacZ reporter, forskolin-stimulated, primary screen (AID 1146).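 Further: PC12 cells with 6xCRE LacZ reporter stimulated by forskolin 10 µM; beta-galactosidase reporter signal reflecting CREB driven transcription.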 The following applies: luminescence, 4.5 h, higher = more signal, called active from +8 up or from −8 down.
Test [5] addresses Streptavidin (Streptomyces avidinii) (UniProt P22629). As to the kind of experiment: compounds binding control protein streptavidin – biophysical, small-molecule microarray, 635/667 nm fluorescence, artefact control for SMM compound annotation, primary screen (AID 1147).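 Further: signal reflects streptavidin binding to arrayed compounds as a control protein.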 As to conditions: higher = more signal.
Test [6] in a line: probe aInhba binding on compound microarray – biochemical, small-molecule microarray, 635/667 nm fluorescence, primary screen (AID 1148).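 Further: score merges 667nm spot fluorescence with signal-to-noise for antibody binding to printed compounds.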 As to conditions: higher = more signal.
Test [7] concerns the target Torsin-1A (Homo sapiens) (UniProt O14656). As to the kind of experiment: TOR1A wild-type binding on microarray – cell lysate, small-molecule microarray, lysate, 635/667 nm, primary screen (AID 1149). As to conditions: COS7 hTOR1A-WT lysate, 635 nm fluorescence, higher = more signal.
Test [8] shares this target. Briefly: torsin A mutant lysate binding on microarrays – cell lysate, small-molecule microarray, COS7 lysate, 635/667 nm fluorescence, primary screen (AID 1150).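 Further: score pools 667 nm emission and signal to noise measuring lysate protein binding.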 As to conditions: COS7 hTOR1A mutant lysate, 635 nm fluorescence, higher = more signal.
The subject of test [9] is Sonic hedgehog protein (Shh). As to the kind of experiment: Sonic hedgehog microarray binding compounds – biochemical, small-molecule microarray, 635/667 nm fluorescence, primary screen (AID 1151).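 Further: Shh protein binding to compounds spotted on small-molecule microarray slides; score combines spot fluorescence intensity with signal-to-noise across triplicate slides.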 As to conditions: 635 nm fluorescence, higher = more signal.
Test [10] is described as follows: optical density shifts of acrAB sulA E. coli – strain DRC41, OD650, 48 h, E. coli filamentation inducer project, primary screen (AID 1152).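 Further: E. coli MC1000 strain DRC41 lacking acrAB efflux pump and sulA.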 As to conditions: higher = more signal, called active from +8 up or from −8 down.
Test [11] is described as follows: probe aLefty1 binding on compound microarray – biochemical, small-molecule microarray, 635/667 nm fluorescence, primary screen (AID 1153).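 Further: score merges spot fluorescence with signal-to-noise ratio from the scanned slide images.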 As to conditions: higher = more signal.
Test [12] is described as follows: plasmodial surface anion channel blockers, osmotic lysis – cell-based, P. falciparum Indochina, OD700, 1 h, primary screen (AID 1154). The following applies: P. falciparum Indochina infected RBC osmotic lysis, higher = more signal, called active from +8 up or from −8 down.
Test [13] can be described thus: plasmodial surface anion channel blockers, osmotic lysis – cell-based, P. falciparum Indochina, OD700, 2 h, primary screen (AID 1155).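 Further: lysis reports solute entry through the parasite surface anion channel PSAC.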 As to conditions: P. falciparum Indochina infected erythrocytes, higher = more signal, called active from +8 up or from −8 down.
A short description of test [14]: changes in parasitized red cell lysis, either direction – P. falciparum Indochina, OD700, 3 h, PSAC antagonist project, primary screen (AID 1156). As to conditions: P. falciparum-infected erythrocytes, osmotic lysis, higher = more signal, called active from +8 up or from −8 down.
Test [15] can be described thus: plasmodial surface anion channel blockers, osmotic lysis – cell-based, P. falciparum Indochina, OD700, 18 h, primary screen (AID 1157). As to conditions: P. falciparum Indochina infected erythrocytes, osmotic lysis OD700, 18 h; higher = more signal, called active from +8 up or from −8 down.
Test [16] is described as follows: S6 kinase pathway phospho-S6 level changes – cell-based, A549, cytoblot, luminescence, serum-stimulated, primary screen (AID 1158).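 Further: serum-stimulated A549 lung adenocarcinoma cells; signal is phosphorylated S6 detected by cytoblot immunostaining with HRP secondary.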 As to conditions: 5 h, higher = more signal.
Test [17] deals with NADPH oxidase 2 (Homo sapiens) (UniProt P04839). As to the kind of experiment: compounds shifting NOX2 Amplex Red fluorescence – cell-based, HEK293-NOX2, PMA-stimulated, NOX inhibitor project, primary screen (AID 1159). Further: test concentration not given here. The following applies: 45 min, higher = more signal, called active from +8 up or from −8 down.
Test [18] concerns the target NADPH oxidase 4 (Homo sapiens) (UniProt Q9NPH5). Briefly: compounds shifting NOX4 Amplex Red fluorescence – cell-based, HEK293-NOX4, tetracycline-induced, NOX inhibitor project, primary screen (AID 1160). As to conditions: HEK293-NOX4, Amplex Red H2O2 fluorescence, 45 min; higher = more signal, called active from +8 up or from −8 down.
In test [19] the target is NADPH oxidase 5 (Homo sapiens) (UniProt Q96PH1). Briefly: compounds shifting NOX5 Amplex Red fluorescence – cell-based, HEK293-NOX5, NOX inhibitor project, primary screen (AID 1161). The following applies: HEK293-NOX5, ionomycin, 45 min, higher = more signal.

The record followed here is PubChem BioAssay.

Each structure is given as a SMILES string. The source made the active and inactive calls.

Sequence of Streptavidin (Streptomyces avidinii) (P22629 whole entry, looked up): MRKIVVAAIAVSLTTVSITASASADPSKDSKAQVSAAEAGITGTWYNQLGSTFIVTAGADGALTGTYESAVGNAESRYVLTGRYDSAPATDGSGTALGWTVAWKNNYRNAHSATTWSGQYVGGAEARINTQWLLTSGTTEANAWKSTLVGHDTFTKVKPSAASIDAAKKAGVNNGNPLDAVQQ
Sequence of Torsin-1A (Homo sapiens) (O14656 whole entry, looked up): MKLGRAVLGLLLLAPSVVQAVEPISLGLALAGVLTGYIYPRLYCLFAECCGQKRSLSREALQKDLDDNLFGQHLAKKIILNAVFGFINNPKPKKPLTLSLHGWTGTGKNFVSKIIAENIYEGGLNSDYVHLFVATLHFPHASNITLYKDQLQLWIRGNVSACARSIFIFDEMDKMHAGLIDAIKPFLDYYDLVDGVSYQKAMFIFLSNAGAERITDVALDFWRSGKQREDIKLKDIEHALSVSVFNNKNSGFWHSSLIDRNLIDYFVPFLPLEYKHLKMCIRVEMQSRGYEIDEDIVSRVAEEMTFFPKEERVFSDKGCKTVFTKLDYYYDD
Sequence of NADPH oxidase 2 (Homo sapiens) (P04839 whole entry, looked up): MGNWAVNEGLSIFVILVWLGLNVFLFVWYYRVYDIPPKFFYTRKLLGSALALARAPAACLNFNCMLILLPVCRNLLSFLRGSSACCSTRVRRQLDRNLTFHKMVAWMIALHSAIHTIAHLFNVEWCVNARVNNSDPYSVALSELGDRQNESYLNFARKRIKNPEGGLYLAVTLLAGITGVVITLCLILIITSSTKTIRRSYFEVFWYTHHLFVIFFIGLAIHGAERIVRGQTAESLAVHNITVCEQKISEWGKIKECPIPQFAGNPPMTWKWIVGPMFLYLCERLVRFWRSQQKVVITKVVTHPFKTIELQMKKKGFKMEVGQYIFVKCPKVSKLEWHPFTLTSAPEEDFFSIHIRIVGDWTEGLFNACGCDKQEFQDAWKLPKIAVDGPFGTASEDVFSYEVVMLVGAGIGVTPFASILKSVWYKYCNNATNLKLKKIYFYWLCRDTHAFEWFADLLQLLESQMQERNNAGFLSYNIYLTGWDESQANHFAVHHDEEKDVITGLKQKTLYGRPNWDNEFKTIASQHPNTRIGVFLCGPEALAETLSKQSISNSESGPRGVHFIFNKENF
Sequence of NADPH oxidase 4 (Homo sapiens) (Q9NPH5 whole entry, looked up): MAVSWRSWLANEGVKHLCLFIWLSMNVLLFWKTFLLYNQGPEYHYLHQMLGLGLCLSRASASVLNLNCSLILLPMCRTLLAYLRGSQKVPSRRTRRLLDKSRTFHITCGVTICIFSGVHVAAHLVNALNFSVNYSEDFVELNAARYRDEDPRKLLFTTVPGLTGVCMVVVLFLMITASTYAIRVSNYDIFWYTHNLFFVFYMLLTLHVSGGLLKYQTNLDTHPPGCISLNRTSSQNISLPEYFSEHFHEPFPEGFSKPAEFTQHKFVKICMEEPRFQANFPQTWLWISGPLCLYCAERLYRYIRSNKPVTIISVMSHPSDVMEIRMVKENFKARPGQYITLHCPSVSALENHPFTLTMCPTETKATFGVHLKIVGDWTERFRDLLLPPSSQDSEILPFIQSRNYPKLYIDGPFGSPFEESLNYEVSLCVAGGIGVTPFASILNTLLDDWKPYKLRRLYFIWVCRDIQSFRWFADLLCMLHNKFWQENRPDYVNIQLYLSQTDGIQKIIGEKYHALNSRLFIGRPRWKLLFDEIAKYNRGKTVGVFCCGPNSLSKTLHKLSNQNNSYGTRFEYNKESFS
Sequence of NADPH oxidase 5 (Homo sapiens) (Q96PH1 whole entry, looked up): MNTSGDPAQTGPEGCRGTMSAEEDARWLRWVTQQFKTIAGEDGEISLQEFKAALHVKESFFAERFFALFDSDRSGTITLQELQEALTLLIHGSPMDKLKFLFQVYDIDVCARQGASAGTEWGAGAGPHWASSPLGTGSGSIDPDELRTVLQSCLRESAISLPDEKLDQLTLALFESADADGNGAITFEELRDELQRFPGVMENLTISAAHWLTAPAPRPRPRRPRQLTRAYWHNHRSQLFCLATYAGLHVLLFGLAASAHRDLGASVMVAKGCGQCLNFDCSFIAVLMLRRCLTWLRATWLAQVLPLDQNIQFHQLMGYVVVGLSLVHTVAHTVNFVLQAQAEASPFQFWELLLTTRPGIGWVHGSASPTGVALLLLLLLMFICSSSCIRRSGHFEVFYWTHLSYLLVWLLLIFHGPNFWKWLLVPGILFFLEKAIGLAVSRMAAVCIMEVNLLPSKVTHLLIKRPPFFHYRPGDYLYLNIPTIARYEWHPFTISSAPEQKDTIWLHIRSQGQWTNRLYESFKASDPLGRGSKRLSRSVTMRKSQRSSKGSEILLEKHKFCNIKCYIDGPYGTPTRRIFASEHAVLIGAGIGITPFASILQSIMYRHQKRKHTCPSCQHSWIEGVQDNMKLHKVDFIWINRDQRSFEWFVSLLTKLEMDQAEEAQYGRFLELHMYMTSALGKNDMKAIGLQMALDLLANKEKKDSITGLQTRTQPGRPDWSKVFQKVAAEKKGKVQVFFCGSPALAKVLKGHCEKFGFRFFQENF

With `CC(=O)NCCCC[C@@H]1NC(=O)[C@@H]2C[C@H](C(=O)NCCCCCNC(=O)CS)[C@H](c3ccc(O)cc3)N2C1=O`, the composite z-score in [1] is 0.443; in test [5], -0.654; in test [6], -0.179; with Torsin-1A (Homo sapiens) [7] it was 0.0918; with Torsin-1A (Homo sapiens) [8], 0.324; in [9] it was 1.49. The compound also had a composite z-score in test [11] of -0.0528. Moreover, the z-score in [2] was -1.62 (inactive); in [3], -0.134 (inactive); in [4], -1.45 (inactive); in test [10] it was 3.01 (inactive); in test [12] it was 2.55 (inactive); in [13] it was -0.247 (inactive). The z-score in test [14] is -2.2 (inactive); in test [15], -1.04 (inactive); in test [16] it was 1.68; in test [17], 0.391 (inactive); in [18], 0.284 (inactive); in [19], 0.531.
Regarding `CC(C)N1CC=CC23O[C@@H]4/C=C\CCCOC(=O)C4[C@H]2C(=O)N(CCO)[C@@H]3C1=O` (stereo partly specified), the composite z-score in test [1] was -0.0732; in test [5], -0.0353; in [6] it was -0.0695; with Torsin-1A (Homo sapiens) [7] it was -0.373; with Torsin-1A (Homo sapiens) [8] it was -0.582; in test [9], 0.289. In test [11], the composite z-score is -0.0518. Further, the z-score in test [2] was -1.04 (inactive); in test [3] it was -0.358 (inactive); in [4], -0.457 (inactive); in [10], 3.41 (inactive); in test [12], 2.92 (inactive); in [13] it was 0.236 (inactive). Also, the z-score was 0.716 (inactive) in test [14]; -0.806 (inactive) in test [15]; 0.54 in [16]; 1.23 (inactive) in test [17]; 0.375 (inactive) in [18]; 1.84 in [19].
Take `C=CC[C@]1(C(=O)O)N=C(c2ccc(OCCCO)cc2)O[C@H]1c1ccccc1`: the composite z-score was -0.0903 in test [1]; 0.0596 in [5]; -0.0471 in test [6]; -0.753 with Torsin-1A (Homo sapiens) [7]; -0.0649 with Torsin-1A (Homo sapiens) [8]; -0.712 in [9]. In addition, in [11], the composite z-score is -0.0984. Moreover, the z-score in [2] is -0.551 (inactive); in test [3] it was 1.38 (inactive); in [4], -1.04 (inactive); in test [10] it was 1.14 (inactive); in test [12] it was 11.7 (active); in test [13] it was 0.66 (inactive). Further, the z-score is 0.211 (inactive) in [14]; 0.198 (inactive) in test [15]; 0.663 in test [16]; -0.343 (inactive) in test [17]; 0.388 (inactive) in test [18]; 1.22 in test [19].
As to `CCCCCCc1nc(C2CC2)c(C)c2c1[Si](C(C)C)(C(C)C)OC2`, the composite z-score in test [1] was -0.0534; in test [5], -0.0332; in test [6] it was -0.0494; with Torsin-1A (Homo sapiens) [7], 0.277; with Torsin-1A (Homo sapiens) [8] it was 0.305; in test [9], 0.0027. In [11], this compound registered a composite z-score of -0.196. Moreover, the z-score is -5.02 (inactive) in test [2]; 0.236 (inactive) in [3]; -0.75 (inactive) in [4]; 2.16 (inactive) in test [10]; 2.89 (inactive) in test [12]; 0.176 (inactive) in [13]. Further, the z-score was -0.162 (inactive) in [14]; 0.0166 (inactive) in [15]; 3.38 in test [16]; -0.579 (inactive) in test [17]; -0.404 (inactive) in [18]; -1.38 in [19].
